Peg3 promoter: inhibitors of Peg3 promoter. HeLa PEG-Prom luciferase reporter, luminescence, overnight. inhibition, % at 20 µM. 360,000 tested, 1.7% active. AID 588405;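 active = inhibition of at least 50% at 20 µM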
KKLEB tox: reduces viability of KKLEB cystic fibrosis airway cells; KKLEB CF airway cells viability, ATPlite luminescence, overnight; hits give low values; cells stimulated with P. aeruginosa culture filtrate; activity change (cytotoxicity), % at 5 µM; 360,000 tested, 0.36% active; AID 602141;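 active = corrected activity change at or below -50% at 5 µM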
MITF TRPM1 inh: inhibitors of MITF-driven TRPM1 promoter in melanoma cells; inhibition, % at 12.5 µM; 330,000 tested, 0.83% active; SK-MEL-5 TRPM1 promoter luciferase, 24 h;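 active = mean inhibition across replicates of 60% or more, whatever share of single replicates reaches that level; inconclusive = some that reach 60%, reason not given; inactive = mean inhibition across replicates below 60%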
CF NFkB inh: blocks PAF-induced NF-kB reporter in cystic fibrosis cells; KKLEB NF-kB-GFP reporter, GFP fluorescence overnight; inhibition, % at 5 µM; 360,000 tested, 0.86% active; AID 588850;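 active = at least 50% inhibition at 5 µM, scaled per plate between neutral and stimulator controls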;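 also: PAF is a Pseudomonas aeruginosa culture filtrate used as stimulus; plate controls were PAF-stimulated DMSO wells for no effect and unstimulated DMSO wells for full effect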
HIF-2a inh: blocks HIF-2a reporter activity; 786-0 RCC cells HIF-2a reporter, luciferase luminescence, overnight; inhibition, % at 18.8 µM; 360,000 tested, 0.72% active; AID 624352;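 active = inhibition of the luminescence signal of 40% or more relative to plate controls, in a single-dose primary screen at 18.75 µM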
ABHD5-PLIN5 inh: inhibitors of human ABHD5-perilipin-5 interaction. Q00G26+Q8WTS1. Split G. princeps luciferase complementation, luminescence, 4 h. inhibition, % at 4 µM. 360,000 tested, 0.78% active;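 active = inhibition above the mean inhibition across every tested compound plus 3 SD, cut at about 22% in these data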;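 also: 0% = DMSO only wells and the 100% control is not disclosed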
Target sequence (Q00G26 whole entry, looked up): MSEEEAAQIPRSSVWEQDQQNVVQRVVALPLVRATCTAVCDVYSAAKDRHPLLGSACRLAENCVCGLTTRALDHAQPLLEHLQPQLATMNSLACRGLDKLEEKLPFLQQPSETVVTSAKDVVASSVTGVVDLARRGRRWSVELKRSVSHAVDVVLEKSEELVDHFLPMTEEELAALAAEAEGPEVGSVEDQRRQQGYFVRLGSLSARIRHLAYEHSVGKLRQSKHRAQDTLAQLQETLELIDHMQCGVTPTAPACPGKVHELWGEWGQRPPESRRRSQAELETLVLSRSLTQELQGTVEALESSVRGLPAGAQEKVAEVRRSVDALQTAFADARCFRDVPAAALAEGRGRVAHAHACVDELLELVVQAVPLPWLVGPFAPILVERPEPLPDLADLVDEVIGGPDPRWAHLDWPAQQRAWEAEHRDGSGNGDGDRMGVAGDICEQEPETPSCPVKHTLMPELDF
Target sequence (Q8WTS1 whole entry, looked up): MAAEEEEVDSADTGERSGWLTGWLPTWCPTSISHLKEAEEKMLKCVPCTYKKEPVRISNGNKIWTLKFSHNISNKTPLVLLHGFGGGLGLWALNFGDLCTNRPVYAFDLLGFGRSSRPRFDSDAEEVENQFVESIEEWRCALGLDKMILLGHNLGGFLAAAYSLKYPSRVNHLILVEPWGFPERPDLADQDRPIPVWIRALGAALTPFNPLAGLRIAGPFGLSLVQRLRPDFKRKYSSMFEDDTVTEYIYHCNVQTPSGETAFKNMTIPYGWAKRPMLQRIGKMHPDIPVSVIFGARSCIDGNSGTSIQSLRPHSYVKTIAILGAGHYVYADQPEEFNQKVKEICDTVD
* = called active by the depositor; u = inconclusive; x = no result shown. Rows were chosen to be rich in hits. Some 3.1% of all compounds tested hit in one or more screens of this group.

SMILES	Peg3 promoter	KKLEB tox	MITF TRPM1 inh	CF NFkB inh	HIF-2a inh	ABHD5-PLIN5 inh
N#C/C(=C/c1ccc(N2CCCCC2)o1)c1cccc(F)c1	-298	11	-103	-12	-339	20
Cc1ccc(C(=O)Nc2nnc(SCC(=O)N3CCCc4ccccc43)s2)cc1	0	-97*	32	3	34	3
CCSc1ncc(Cl)c(C(=O)Nc2sc3c(c2C(=O)NCc2cccnc2)CCCC3)n1	7	-54*	-5	44	-5	2
O=C(CCN1C(=O)/C(=C/c2ccccc2F)SC1=S)NCCc1ccc(O)cc1	45	2	-1	-20	27	-2
COc1ccc(CC(=O)NNC(=O)c2cc(C)[nH]n2)cc1	62*	6	-3	-17	14	7
COCCCN=C1NN=C(c2cc(C)n(-c3ccccc3)c2C)CS1	-142	-11	-1	16	-17	-19
CCC(C)Nc1nc(-c2cccc(OC)c2O)nc2ccccc12 (centres undefined)	54*	9	3	-3	-27	-1
Cc1nc2sc(C(=O)Nc3ccccc3)c(N)c2c(C)c1[N+](=O)[O-]	-207	-3	-43	-14	-275	-5
Oc1ccc2ccccc2c1C=NNc1ccccn1	-79	-81*	-8	77*	-160	2
NC1=NC(=O)/C(=C\c2cccnc2)S1	-8	2	-3	52*	8	1
COCCN=c1scc(-c2cc(OC)c(OC)c(OC)c2)n1/N=C/c1c(C)[nH]c2ccccc12	53*	-6	6	-6	3	15
O=C(/C=C1\NC2(CCCC2)Cc2ccccc21)C(=O)N/N=C/c1ccc(O)c(O)c1	57*	-5	20	1	20	2
C=CC(=O)Nc1cccc(Oc2ccnc3[nH]ccc23)c1	-11	-10	2	42	-24	0
O=C(NCCCNC(=O)c1ccco1)c1ccc(Cl)c(Cl)c1	53*	5	7	5	-4	-4
COc1cc(/C=C/C(=O)N2CCN(C(=O)/C=C/c3cc(OC)c(OC)c(OC)c3)CC2)cc(OC)c1OC	-15	-1	15	-13	12	0
O=[N+]([O-])c1cccc(C=NNc2ccc3ccccc3n2)c1O	18	-16	79*	-11	-70	7
CCOCCCNCc1ccc(OC)cc1	19	12	2	-20	12	3
O=C(Nc1nnc(S(=O)(=O)N2CCCCC2)s1)c1ccccc1Br	6	0	x	-14	13	-8
O=C(CSc1ccc2c(c1)OCCO2)Nc1cccnc1	7	-9	12	8	-4	-7
O=C(N/N=C/c1ccc([N+](=O)[O-])o1)c1sc2ccccc2c1Cl	40	8	78*	-31	35	0
COCCNC(=O)c1ccccc1-c1ccccc1C(=O)O	-43	4	7	2	11	-1
CC1(C(=O)NS(=O)(=O)Cc2ccccc2)CCN1C(=O)Cc1ccccc1Cl (centres undefined)	-14	-2	x	-6	1	-3
C[C@H](O)[C@@H]1CN2CCc3c([nH]c4ccc(-c5ccc6c(c5)OCO6)cc34)[C@@H]2C[C@@H]1N(C)C(=O)Nc1cc(Cl)cc(Cl)c1	67*	-5	x	35	9	-12
COc1cc(-c2cnc3c(NC=O)cc(-c4ccccc4)cn23)cc(OC)c1OC	10	-9	x	43	-16	1
COc1ccc(NC(=O)Nc2ccc(F)c(F)c2)c(OC)c1	-47	-2	74*	3	-110	3
Cc1ccnc2c1ccc1c(C)ccnc12	-8	-9	77*	22	-161	-23

Bioassay records as filed in PubChem.
